# Reference: PubChem BioAssay AID1851 (National Center for Advancing Translational Sciences (NCATS), 2009)
# About 2,600 (16%) of roughly 16,000 compounds were called active. Inconclusive results (about 20%) are left out. Calls come from the whole dose curve; as a rule, active = well fitted curve in the direction sought with a large enough effect; inconclusive = small, poorly fitted or top-dose-only effect, or effect the other way; inactive = no such curve, though single readings can be large or run the other way. These entries were drawn from the full list.
# Molecular target: Cytochrome P450 2D6 (Homo sapiens) (UniProt P10635)
# Sequence (P10635 whole entry, looked up): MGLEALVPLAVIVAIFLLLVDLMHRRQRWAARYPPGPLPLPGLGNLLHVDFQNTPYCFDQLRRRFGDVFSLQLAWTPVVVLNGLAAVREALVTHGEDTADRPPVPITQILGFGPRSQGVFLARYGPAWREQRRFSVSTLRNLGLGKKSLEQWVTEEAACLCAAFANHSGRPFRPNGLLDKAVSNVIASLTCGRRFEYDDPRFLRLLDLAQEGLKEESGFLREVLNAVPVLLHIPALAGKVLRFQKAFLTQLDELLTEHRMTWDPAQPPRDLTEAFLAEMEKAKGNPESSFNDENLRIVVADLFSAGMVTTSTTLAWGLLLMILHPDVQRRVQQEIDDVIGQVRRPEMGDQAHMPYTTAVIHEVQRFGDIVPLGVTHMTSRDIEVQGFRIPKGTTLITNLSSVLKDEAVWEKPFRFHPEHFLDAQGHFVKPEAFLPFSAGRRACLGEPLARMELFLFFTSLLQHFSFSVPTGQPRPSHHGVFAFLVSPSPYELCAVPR
# Experiment: Cytochrome panel assay with activity outcomes
# Settings: recombinant CYP, pro-luciferin dealkylation, luminescence, p450-cyp2d6; series mostly up to 57.1 µM; activity, negative = inhibition: at the top concentration
# % is set by controls: 0 for no effect and ±100 for the full control effect.
Structure (SMILES),"activity, negative = inhibition",AC50
CCNC(=S)NNC(=O)c1cc(CC(C)C)nc2ccccc12,-11.7% (inactive),–
CC(=O)OC[C@@H]1O[C@@H](O/N=C2/C[C@@H](O)[C@@H](O)[C@@H]3[C@@H]4C(=O)N(Cc5ccc6c(c5)OCO6)C(=O)[C@H]4CC[C@H]23)[C@H](OC(C)=O)[C@H](OC(C)=O)[C@@H]1OC(C)=O,–,3.16 µM (active)
Cc1ccc(C2CC(C(F)(F)F)n3nc(C(=O)NCCN4CCOCC4)cc3N2)cc1 (stereo not given),0.576% (inactive),–
COc1ccc(-c2nc3cnc(N4CCN(C)CC4)nc3n(C)c2=O)cc1,-1.16% (inactive),–
CC(=O)OC1COC(N2CCc3cc([N+](=O)[O-])ccc32)C(OC(C)=O)C1OC(C)=O (stereo not given),27% (inactive),–
O=C(c1cc(C(F)(F)F)cc(C(F)(F)F)c1)N1CCC2(CC1)CCN(c1ncccn1)CC2,-13.1% (inactive),–
O=C(c1cnccn1)N1CCC[C@@]2(CCN(C(c3ccccc3)c3ccccc3)C2)C1,–,10 µM (active)
CC(=O)OC[C@H]1O[C@@H](O/N=C(\C)CCC(=O)OC[C@@H]2O[C@H](C#Cc3ccccc3)C=C[C@@H]2Oc2ccc(C)cc2)[C@H](OC(C)=O)[C@@H](OC(C)=O)[C@H]1OC(C)=O,–,3.98 µM (active)
CC(=O)NNC(=O)N1Cc2ccccc2Oc2ccc(Cl)cc21,–,6.31 µM (active)
C(=C1/CCCC2=C1Nc1ncnn1C2c1ccccc1)/c1ccccc1 (stereo not given),2.54% (inactive),–
COC(=O)c1cc(=O)[nH]c(=O)[nH]1,-4.62% [at 11.4 µM] (inactive),–
COc1ccc(NC(=O)N2CCCC3(CCN(C(=O)c4cccc(F)c4)CC3)C2)cc1,–,inactive
CCCn1cnc2c(SCC(=O)O)nc(N)nc21,7.62% [at 11.4 µM] (inactive),–
Cc1c(-c2ccccc2)oc2c(C(=O)OCCN3CCCCC3)cccc2c1=O,–,7.94 µM (active)
COc1ccc(-c2nc3cnc(N(C)C)nc3n(C[C@H]3CCCO3)c2=O)cc1,3.77% (inactive),–
CC(C)(C)C(=O)OCOC(=O)[C@@H]1N2C(=O)[C@@H](NC(=O)[C@H](N)c3ccccc3)[C@H]2SC1(C)C,-5.86% [at 25.6 µM] (inactive),–
CCN1CCc2nc(NC(=O)c3ccc4c(c3)OCCO4)sc2C1,-12.3% (inactive),–
O=S(=O)(O)c1ccc2c(N=Nc3cccc4ccccc34)c(O)c(S(=O)(=O)O)cc2c1,5.03% [at 11.4 µM] (inactive),–
COc1ccc(C2=CSC(/N=C/c3ccc(F)cc3)=NN2)cc1,9.92% (inactive),–
N#Cc1cccc(-c2cncnc2NCc2cccnc2)c1,-9.2% (inactive),–
O=C(O)c1ccc(C(=O)Nc2cccc3ccccc23)c(C(=O)O)c1,10.4% [at 11.4 µM] (inactive),–
O=C1CC2(CCCC2)CC(=O)N1CCCCNC[C@H]1COc2ccccc2O1,–,5.01 µM (active)
O=C(c1cc(-c2ccccc2Cl)on1)N1CCN(C(=O)c2ccco2)CC1,-1.39% (inactive),–
CC(C)CN1CCCC2(CCN(C(=O)c3cnccn3)CC2)C1,-14.4% (inactive),–

Structure (SMILES),"activity, negative = inhibition",AC50
CC[N+](CC)(CC)CC[C@](O)(c1ccccc1)C1CCCCC1,–,0.02 µM (active)
Cc1nc(SCC(=O)NCCc2ccc(Cl)cc2)nc(C)c1C,–,3.55 µM (active)
COc1ccc(-c2nc3cnc(N4CCNCC4)nc3n(Cc3ccc(F)cc3)c2=O)cc1,-0.475% (inactive),–
CC(=O)N1CCN(c2ccc(NC(=O)c3ccc(C)cc3)cc2)CC1,28.5% (inactive),–
CC1=CC=CN2CC(O)CN=C12 (stereo not given),-7.33% (inactive),–
CCN(CC)C(=O)CCNS(=O)(=O)c1ccc(C)cc1,23.4% (inactive),–
O=C(O)c1c2c(c(O)c3c1CN(C1CCCCC1)CO3)OCN(C1CCCCC1)C2,15.7% [at 11.4 µM] (inactive),–
COc1cccc(Cn2c(=O)c(-c3ccc(Cl)cc3)nc3cnc(N4CCN(C)CC4)nc32)c1,3.1% (inactive),–
CSc1nc(Cl)cc(N(CCO)CCO)n1,2.7% (inactive),–
CC1=C/C(=N/O)C([C@H]2C=C(C)CC(C)(C)[C@@H]2O)C(C)(C)C1 (stereo not given in full),-8.52% [at 11.4 µM] (inactive),–
CCN(CC)S(=O)(=O)c1ccc(OC)c(NC(=O)CSc2ccccc2)c1,-21.4% (inactive),–
CC(C)(C)c1ccc(C(=O)N2CCC(C(=O)NCCC3=CCCCC3)CC2)cc1,–,22.4 µM (active)
Fc1ccc(CSc2ncnc3sc4c(c23)CCCC4)cc1,–,inactive
O=C(COc1ccc([N+](=O)[O-])cc1)NCc1ccccc1,-28.4% (inactive),–
COc1cccc(Nc2ncc3nc(CCc4ccccc4)c(=O)n(C4CC4)c3n2)c1,-14.9% (inactive),–
CCCOC(=O)c1c(-c2ccccc2)nc(CC)c(C(=O)SCC)c1CCC,-2.88% (inactive),–
O=C(O)/C=C\c1ccc(O)c(O)c1,4.2% [at 25.6 µM] (inactive),–
Cc1ccc(-c2cccc(OC(=O)c3ccccc3F)c2)cc1,-11.6% (inactive),–
NS(=O)(=O)c1cc(Br)c(N=Nc2ccc(O)c3ncccc23)c(Br)c1,-4.11% [at 11.4 µM] (inactive),–
Cc1cc(C)c(C)c(S(=O)(=O)ON2C(=O)c3ccccc3C2=O)c1C,-29.2% (inactive),–
OC[C@H](S)CS,19.8% [at 11.4 µM] (inactive),–
COC(=O)[C@@H]1[C@@H](O)[C@]2(O)c3ccccc3O[C@]2(c2ccccc2)[C@H]1c1ccccc1,-3% [at 11.4 µM] (inactive),–
Cc1ccccc1-c1cncnc1NCc1ccccc1,–,12.6 µM (active)
CC(=O)N1CCC[C@@]2(CCN(Cc3nccs3)C2)C1,–,inactive

Structure (SMILES),"activity, negative = inhibition",AC50
N[C@@H](Cc1ncccn1)C(=O)O,-1.91% [at 11.4 µM] (inactive),–
CCC/C=C(\CCC)C(NC(=O)c1ccc(C(F)(F)F)cc1)c1ccccc1 (stereo not given),–,7.94 µM (active)
CC(C)(S)[C@H](N)C(=O)O,14.1% [at 11.4 µM] (inactive),–
CC(=O)N(C)c1nnc(-c2cnccn2)s1,–,inactive
Cc1cc(C)n(CCCNCC(O)c2ccccc2)n1 (stereo not given),–,7.08 µM (active)
COCCN(C(=O)C(C)C)c1nnc(-c2ccc(C)cc2)s1,20.1% (inactive),–
CC(C)(C)c1ccc(O)c(CN(Cc2c(O)ccc3ccccc23)C2CCCCC2)c1,–,0.794 µM (active)
C/C(=C\c1ccc(Cl)cc1)C(C)(C)C(=O)O,6.46% [at 11.4 µM] (inactive),–
O=[N+]([O-])c1ccc2nc(-c3ccccc3)n(OCc3ccc(Cl)cc3)c2c1,–,6.31 µM (active)
Cc1noc(C)c1C(=O)N1CCC[C@@]2(CCN(C(=O)Nc3cccc(F)c3)C2)C1,1.31% (inactive),–
CC(=O)NC(CCS(C)(=O)=O)C(=O)Nc1c(F)cccc1F (stereo not given),4.81% (inactive),–
c1ccc(Nc2ncncc2-c2ccc3c(c2)OCO3)cc1,–,12.6 µM (active)
Cc1cccc(Cc2c(C)nc3nc(SCC(=O)NCc4ccco4)nn3c2C)c1,-28.1% (inactive),–
Cc1cccc(CNc2cc(-c3ccc(C(=O)N(C)C)cc3)ncn2)c1,-3% (inactive),–
c1ccc(Nc2ncnc3ccc(-c4cccnc4)cc23)cc1,-13.8% (inactive),–
Cc1ccc(NC(=O)c2sc3nc[nH]c(=O)c3c2C)c(C)c1,-18.3% (inactive),–
CC1=CC(=O)C=CC1(C)C(Cl)(Cl)Cl (stereo not given),-29% (inactive),–
COc1ccc2c(=O)c(-c3ccccc3)c(C)oc2c1,1.82% (inactive),–
CCCC/C=C/C(NC(=O)c1ccc(-c2ccccc2)cc1)c1ccccc1 (stereo not given),-4.24% (inactive),–
CCOc1cc2[nH]c(=O)n(CCC(=O)NCc3ccc(OC)cc3)c(=O)c2cc1OCC,5.2% (inactive),–
c1ccc([C@H](CCN2CCCC2)c2ccccn2)cc1,12% [at 11.4 µM] (inactive),–
CCC(=O)Nc1ccc(NC(=O)CSc2nnnn2-c2cccnc2)cc1C,-3.22% (inactive),–
O=C(O)[C@H]1C[C@@H](CP(=O)(O)O)CCN1,-19.6% (inactive),–
CC(C)CO/N=C1/C[C@@H](O)[C@@H](O)[C@@H]2[C@@H]3C(=O)N(C[C@@H]4CCCO4)C(=O)[C@H]3CC[C@@H]12,17.5% [at 11.4 µM] (inactive),–

Structure (SMILES),"activity, negative = inhibition",AC50
CCN(CC)CCN1C(=O)C(=O)/C(=C(/O)c2ccc(OC)cc2)C1c1cccs1 (stereo not given),–,14.1 µM (active)
CCOc1ccc(-n2c(N)c(C(=O)NCc3cccnc3)sc2=S)cc1,-9.16% (inactive),–
N#C/C(=C\c1ccc(Oc2ccc(C(F)(F)F)cc2[N+](=O)[O-])cc1)c1nc2ccccc2[nH]1,-81.3% (inactive),–
COC(=O)c1cc(NC(=O)N2c3ccccc3Sc3ccccc32)cc(C(=O)OC)c1,5.22% (inactive),–
Cc1nn(C)c(Oc2cccc(Cl)c2)c1C=O,-4.06% (inactive),–
C#CCCCO/N=C1/C[C@@H](O)[C@@H](O)[C@@H]2[C@@H]3C(=O)N(C4CCCCC4)C(=O)[C@H]3CC[C@H]12,18.1% [at 11.4 µM] (inactive),–
Cc1cc(OC(=O)c2ccc(Cl)cc2Cl)nc(C)n1,-22.9% (inactive),–
CCCCC1(C)Nc2ccccc2-c2nc3ccccc3n21 (stereo not given),–,20 µM (active)
Fc1ccccc1NC(=S)NCCc1ccccc1,–,15.8 µM (active)
O=C1[C@H]2O[C@@H]2[C@@H](O)[C@H]2[C@H]1CCn1c(=O)n(Cc3cc4c(cc3Cl)OCO4)c(=O)n12,-11.5% [at 11.4 µM] (inactive),–
Clc1ccccc1-c1cncnc1NCc1cccs1,–,10 µM (active)
COc1ccc(Nc2ncnc3sc(-c4ccccc4)cc23)cc1,–,28.2 µM (active)
CN(C)C(=O)c1ccc(-c2cncnc2N2CCNCC2)cc1,–,7.94 µM (active)
O=c1[nH]c2cc([N+](=O)[O-])c([N+](=O)[O-])cc2[nH]c1=O,-3.93% (inactive),–
CCNc1ncc2nc(-c3ccccc3)c(=O)n(Cc3ccc(F)cc3)c2n1,-1.91% (inactive),–
CCCNC(=O)NS(=O)(=O)c1ccc(Cl)cc1,4.55% [at 25.6 µM] (inactive),–
Cc1cc(C)cc(NC(=O)N2CCCC2C(=O)Nc2ccc(-n3cnnn3)c(C)c2)c1 (stereo not given),1.05% (inactive),–
CCOc1cc(C2NN=C(c3ccccc3)S2)ccc1OCc1ccccc1Cl (stereo not given),11.3% (inactive),–
Cc1ccc(OCC(=O)N/N=C\c2c(C)n(C)c3ccccc23)c([N+](=O)[O-])c1,-14.9% (inactive),–
CCOC(=O)C(C)CC(C)C(=O)N1CCOCCN(C(=O)C(C)CC(C)C(=O)OCC)CCOCC1 (stereo not given),-0.969% (inactive),–
CC(C)Nc1cc(C(F)(F)F)nc(-c2ccccn2)n1,14.4% (inactive),–
O=S(=O)(O)c1cc(N=[N+]([O-])c2cc(S(=O)(=O)O)c3ccccc3c2)cc2ccccc12,-20.1% [at 11.4 µM] (inactive),–
CC(O)(CS(=O)(=O)Cc1ccccc1Cl)C(=O)Nc1cccc(C(F)(F)F)c1 (stereo not given),-19.7% (inactive),–
